Here are results for 28 compounds from PubChem BioAssay (NCATS).

Assay [1] has as its target Glucagon-like peptide 1 receptor (Homo sapiens) (UniProt P43220). Put plainly: qHTS of GLP-1 Receptor Agonists: LOPAC Validation (AID 624148).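 Note: luminescence from a luciferase reporter switched on by cAMP; higher luminescence signal means agonism.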 In outline:
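Agonism scored as increased luciferase luminescence driven by cAMP in HEK293 clones carrying GLP-1R. Cells settled 12 hours, received compound for 4-6 hr at 37 deg C, 5% CO2, and were read after 12 min detection reagent at RT.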
A general note: qHTS replaces the single test concentration by a dilution series.

Assay [2] is described as follows: qHTS of Nrf2 Activators: LOPAC Validation (AID 624149). Note: potency is the fitted concentration of half-maximal effect. In outline:
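ARE reporter activation measured in AREc32 firefly luciferase cells after 24 hr compound exposure; Steady-Glo luminescence.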

Assay [3] in a line: HTS Assay for Allosteric Antagonists of the Human D2 Dopamine Receptor: Hit Validation in HTRF (AID 624455).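 Note: stable D1 dopamine receptor cell line scored for blocking the D1 response.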 In outline:
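Signal from an HTRF read-out in D1-expressing stable cells gave hit activity as inhibition of the D1 response.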

The nature of assay [4]: Cytotoxicity counterscreen for NFkB agonists and antagonists (AID 624476). Note: potency is the fitted concentration of half-maximal effect. For orientation: A counterscreen serves to expose hits that act by an unwanted route or on another target.
Assay [5] is described as follows: qHTS Assay for Identification of Small Molecule Agonists for NFkB Signaling Pathway. (AID 624478).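 Note: compounds tested together with TNF alpha at its EC50 of 10 pM.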 An outline of the steps: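 Cells carrying an NFkB response element-driven beta-lactamase gene are co-treated with compound and 10 pM TNF alpha for 5 h, and reporter activity is then read as 460 and 530 nm fluorescence.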
Assay [6] can be described thus: qHTS Assay for Identification of Small Molecule Antagonists for NFkB Signaling Pathway. (AID 624479; calls by dose curve;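 note: pathway stimulated with TNF alpha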; note: potency is the fitted concentration of half-maximal effect).
Assay [7] can be described thus: Cell Proliferation Assay against the TMD8 Cell Line (AID 651645).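 Note: cells exposed to compound for 48 h before reading.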 Particulars: TMD8 DLBCL cell line proliferation/viability; at 46.1 µM (top of the series) unless noted. An outline of the steps: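 Cell viability of the ABC DLBCL line TMD8 is measured by CellTiter-Glo luminescence following a 48-hour incubation with compound. Percent activity uses DMSO as 100% and 9.2 uM bortezomib (final) as 0%.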

A short description of assay [8]: Cell Proliferation Assay against the HBL1 Cell Line (AID 651646).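 Note: cells exposed to compound for 48 h before reading.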 The note with it: HBL1 DLBCL cells; at 92.2 µM (top of the series) unless noted. An outline of the steps: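 Luminescent ATP read-out (CellTiter-Glo) after 48 h compound exposure of HBL1 cells at 37 °C; percent activity was scaled between DMSO as 100% and 9.2 uM bortezomib (final) as 0%.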
A short description of assay [9]: Cell Proliferation Assay against the TMD8 Cell Line (Caspase readout at 16 hrs) (AID 651712). Note: potency is the fitted concentration of half-maximal effect. Particulars: TMD8 lymphoma cells, caspase activation luminescence. In outline: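 Apoptotic response of TMD8 cells was judged from caspase 3/7 activation following a 16 hour compound incubation at 37 °C. Luminescent signal was converted to percent activity, with DMSO set as 0% and 9.2 uM final bortezomib as 100%.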

The target in assay [10] is Tumor susceptibility gene 101 protein (Homo sapiens) (UniProt Q99816). Put plainly: qHTS Assay for Iinhibitors of HIV-1 Budding by Blocking the Interaction of PTAP/TSG101: Hit Validation (AID 651600). Note: potency is the fitted concentration of half-maximal effect; nearly all actives have a fitted effect of over 70% in size. Particulars: PTAP peptide/TSG101 UEV interaction, biochemical assay. An outline of the steps:
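Measuring PTAP–Tsg101 interaction by FP: protein at 10 uM and fluorescent peptide at 50 nM (final), buffer 10 mM HEPES pH 7.5 with 0.15 M NaCl, 3 mM EDTA, 0.1 mM TCEP, 0.01% Tween 20; 20 min incubation, r.t.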

Records with an inconclusive call do not appear. Where a call stands in place of a potency, no number is given. Calls of active or inactive are those of the source. Unless noted, calls come from the whole dose curve; as a rule, active = well fitted curve in the direction sought with a large enough effect; inconclusive = small, poorly fitted or top-dose-only effect, or another doubt; inactive = no such curve, though single readings can be large; an effect the other way counts as inactive or inconclusive.

Chain of Glucagon-like peptide 1 receptor (Homo sapiens) (P43220 whole entry, looked up): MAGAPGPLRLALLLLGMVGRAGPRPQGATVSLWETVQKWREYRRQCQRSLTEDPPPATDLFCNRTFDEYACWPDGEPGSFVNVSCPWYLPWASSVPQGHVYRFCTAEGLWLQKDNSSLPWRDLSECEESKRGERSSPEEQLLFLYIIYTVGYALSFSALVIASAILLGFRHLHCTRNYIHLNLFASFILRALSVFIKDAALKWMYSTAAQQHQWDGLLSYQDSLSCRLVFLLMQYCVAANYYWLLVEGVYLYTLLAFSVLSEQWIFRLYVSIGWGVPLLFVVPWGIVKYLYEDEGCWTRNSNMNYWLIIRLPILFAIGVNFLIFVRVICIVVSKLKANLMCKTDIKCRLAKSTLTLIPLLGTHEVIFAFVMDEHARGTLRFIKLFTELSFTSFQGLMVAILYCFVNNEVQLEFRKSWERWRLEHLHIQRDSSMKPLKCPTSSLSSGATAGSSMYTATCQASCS
Chain of Tumor susceptibility gene 101 protein (Homo sapiens) (Q99816 whole entry, looked up): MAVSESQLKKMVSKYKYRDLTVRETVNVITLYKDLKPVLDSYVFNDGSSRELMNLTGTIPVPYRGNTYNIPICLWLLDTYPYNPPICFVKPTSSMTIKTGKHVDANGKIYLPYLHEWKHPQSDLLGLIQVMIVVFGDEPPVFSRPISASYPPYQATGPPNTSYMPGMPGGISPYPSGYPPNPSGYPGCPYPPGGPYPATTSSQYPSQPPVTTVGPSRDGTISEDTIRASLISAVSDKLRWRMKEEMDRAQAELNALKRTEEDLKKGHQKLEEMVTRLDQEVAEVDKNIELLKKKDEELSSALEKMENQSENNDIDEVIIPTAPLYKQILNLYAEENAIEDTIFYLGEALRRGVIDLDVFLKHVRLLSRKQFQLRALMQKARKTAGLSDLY

Take `Oc1ccc(O)cc1`: the result in assay [1] and in assay [3] was inactive. For the same compound, in assay [2], the Potency is 18.4 µM (active).
As to `COc1cc(NS(C)(=O)=O)ccc1Nc1c2ccccc2nc2ccccc12`, the result in assay [1] and in assay [3] was inactive. Moreover, the Potency result in [2] is “inactive”.
With `Nc1ccn([C@@H]2O[C@H](CO)[C@@H](O)C2(F)F)c(=O)n1`, the Potency result in assay [4] and in [6] was “inactive” throughout. Also, the outcome in [5] was inactive. For the same compound, the viability (% of control) in assay [7] came to 1.47% [at 92.2 µM]. For the same compound, in [8], the viability, percent of control was 55.7%. In addition, the Potency in assay [9] is 0.0382 µM (active).
For `CN1C2CCC1CC(OC(=O)c1c[nH]c3ccccc13)C2` (configuration not stated), the outcome in assay [1] and in assay [3] was inactive. In addition, the Potency entry in [2] was “inactive”.
Turning to `CC(CCc1ccccc1)NCC(O)c1ccc(O)c(C(N)=O)c1` (configuration not stated), the compound was classed as inactive in assay [1] and in [3]. The Potency entry in assay [2] is “inactive”.
Turning to `C[C@]12CC[C@@H]3c4ccc(O)cc4CC[C@H]3[C@@H]1CC[C@@H]2O`, the result in assay [1] and in assay [3] was inactive. Besides, in [2], the Potency entry was “inactive”.
As for `COc1cccc2c1C(=O)c1c(O)c3c(c(O)c1C2=O)C[C@@](O)(C(C)=O)C[C@@H]3O[C@H]1C[C@H](N)[C@H](O)[C@H](C)O1`, the Potency in [10] is 16.3 µM (active).
Consider `C[C@@H]1C(=O)NC2=Nc3cccc(Cl)c3CN21`, for which the outcome in assay [1] and in [3] was inactive. For the same compound, the Potency result in [2] was “inactive”.
For the compound `N[C@@H](Cc1cnc[nH]1)C(=O)O`, the result in assay [1] and in assay [3] was inactive. The Potency entry in assay [2] is “inactive”.
For the compound `CCCn1c(=O)[nH]c(=O)c2[nH]cnc21`, the compound was called inactive in assay [1] and in [3]. Further, in assay [2], the Potency result is “inactive”.
`COC(=O)[C@H]1[C@H]2C[C@H]3c4[nH]c5ccccc5c4CCN3C[C@H]2CC[C@@H]1O`: the result in assay [1] and in assay [3] was inactive. Also, the Potency entry in assay [2] is “inactive”.
Take `CC[C@H](C)C(=O)O[C@H]1CCC=C2C=C[C@H](C)[C@H](CC[C@@H]3C[C@@H](O)CC(=O)O3)[C@H]21`: the outcome in [1] and in [3] was inactive. In assay [2], the Potency entry was “inactive”.
With `O=C(O)c1cc2cc(Cc3cccnc3)ccc2o1`, the compound was classed as inactive in assay [1] and in assay [3]. Further, the Potency result in assay [2] was “inactive”.
Turning to `C[N+]1(CCCCC[N+]2(C)CCCC2)CCCC1`, the result in assay [1] and in assay [3] was inactive. The Potency entry in [2] was “inactive”.
`CNCCC=C1c2ccccc2CCc2ccccc21`: the outcome in assay [1] and in assay [3] was inactive. Also, the Potency result in [2] is “inactive”.
Consider `O=C1CCC(c2ccc(-n3ccnc3)cc2)=NN1`, for which the outcome in assay [1] and in assay [3] was inactive. Further, the Potency entry in assay [2] was “inactive”.
As to `COc1cccc2c1C(=O)c1c(O)c3c(c(O)c1C2=O)C[C@@](O)(C(=O)CO)C[C@@H]3O[C@H]1C[C@H](N)[C@H](O)[C@H](C)O1`, the results for the Potency in assay [4], in [6] and in [9] were 0.0332 µM (active), 6.68 µM (active) and 0.0372 µM (active), respectively. For the same compound, the outcome in assay [5] was inactive. The viability (% of control) in [7] amounted to 0.7%. In addition, the viability, percent of control in assay [8] stood at 20.5% [at 46.1 µM].
As to `CCCC1O[C@@H]2C[C@H]3[C@@H]4CCC5=CC(=O)C=C[C@]5(C)[C@H]4[C@@H](O)C[C@]3(C)[C@]2(C(=O)CO)O1` (some centres not stated), the call in assay [1] and in [3] was inactive. Also, the Potency result in assay [2] was “inactive”.
Consider `CC1(C)CCC(NC(=O)[C@@H](N)CCC(=O)O)CC1`, for which the call in assay [1] and in [3] was inactive. In [2], the Potency result is “inactive”.
As for `C1CCc2nnnn2CC1`, in assay [1], the compound was called inactive. In addition, in assay [2], the Potency result was “inactive”.
On to `Nc1cc(Cl)c(NC2=NCCN2)c(Cl)c1`, for which the result in [1] and in assay [3] was inactive. Moreover, in [2], the Potency entry was “inactive”.
Regarding `CNCCC(Oc1ccccc1C)c1ccccc1` (configuration not stated), the compound was called inactive in assay [1]. For the same compound, the Potency entry in assay [2] was “inactive”.
Take `N[C@H](CO)C(=O)O`: the compound was called inactive in [1] and in assay [3]. The Potency entry in [2] is “inactive”.
Regarding `CC(C)COC(=O)OCN1C(=O)CN(CCN2CC(=O)N(COC(=O)OCC(C)C)C(=O)C2)CC1=O`, the result in assay [1] and in assay [3] was inactive. Moreover, in [2], the Potency entry was “inactive”.
As for `COc1cc2c(cc1O)CC[C@@H]1[C@@H]2CC[C@]2(C)[C@@H](O)CC[C@@H]12`, the call in [1], in assay [3] and in assay [5] was inactive. Also, the Potency entry in [2] and in assay [4] was “inactive” in each case. Moreover, the viability (% of control) in assay [7] amounted to 24.3%.
Take `CC(C)C[C@H]1C(=O)N2CCC[C@H]2[C@]2(O)O[C@](NC(=O)[C@@H]3C=C4c5cccc6[nH]c(Br)c(c56)C[C@H]4N(C)C3)(C(C)C)C(=O)N12`: in assay [1], the result was inactive. Moreover, the Potency result in assay [2] is “inactive”.
Consider `CC(=O)O[C@H]1C[C@@H]2CC[C@@H]3[C@H](CC[C@@]4(C)[C@H]3C[C@H]([N+]3(C)CCCCC3)[C@@H]4OC(C)=O)[C@@]2(C)C[C@@H]1[N+]1(C)CCCCC1`, for which the outcome in assay [1] and in [3] was inactive. In [2], the Potency entry is “inactive”.
Turning to `CCC(NC(C)C)C(O)c1ccc(O)c(O)c1` (configuration not stated), the Potency entry in assay [2] was “inactive”. In [3], the compound was classed as inactive.
